These results are taken from PubChem BioAssay (NCATS).

Records with an inconclusive call do not appear. A call without a number means that no potency is given here. Activity calls are given as the source filed them. The call rests on the fitted dose curve; in most records, active means well fitted cell-killing curve with a large enough effect; inconclusive means small, poorly fitted or top-dose-only effect; inactive means flat fitted curve, though single readings scatter.
Potency means the concentration at half of the fitted maximal effect.

The assay can be described thus: qHTS assay to identify small molecule inhibitors of chordoma cells - UCH-2 (AID 1259356). Conditions: UCH-2 chordoma viability, CellTiter-Glo ATP luminescence, 48 h; series mostly up to 46.1 µM. The source says:
NIH Chemical Genomics Center [NCGC]
Chordoma is a rare and slow growing tumor that can occur anywhere along the spine, from the base of the skull to the tailbone. Current treatment options for chordoma is surgery and radiation therapy for those who are not candidates for surgery. But chordomas tend to return in the same location or surrounding areas of the original tumor after surgery and/or radiation. Chemotherapy can slow down the progression of the tumor. As chordoma is slow growing, the general cytotoxic agents that kill fast growing cells are ineffective, and some patients have been reported to respond to molecularly targeted drugs.
NCATS Pharmaceutical Collection (NPC) containing approximately 3000 clinically approved and investigational drugs were used to screen at 15 concentrations in a chordoma cell lines, UCH-2, to identify small molecule compounds that can inhibit chordoma cell growth.
NCGC Assay Protocol Summary:
Human chordoma cell line UCH-2 was dispensed at 800 per well in 4uL of culture medium into white solid bottom 1536-well plates (Corning Life Sciences, Corning, NY) using a Multidrop Combi (Thermo Scientific, Waltham, MA) dispenser. The assay plates were incubated at 37 C and 5% CO2 for an overnight, and then 23nL of compounds dissolved in DMSO and positive control were transferred using a Pintool station (Wako, San Diego, CA). Compound treatment was followed by the addition of 1uL of the combination compounds (1uM Auranofin, 500nM each of Camptothecin, Doxorubicin, Rubitecan, and Topotecan) and assay medium to each well of the assay plates using Flying Reagent Dispenser (FRD, Aurora Discovery, San Diego, CA). The assay plates were incubated at 37 C and 5% CO2 for 48hr. Then 5uL of CellTiter-Glo reagent (Promega Corporation, Madison, WI) was added to each well of the assay plates using FRD. After 30min incubation at room temperature, the luminescence signal was quantified using a ViewLux plate reader (PerkinElmer, Shelton, CT).
`CC(C)(C)c1cc(O)ccc1O`: the Potency result was “inactive”.

For the compound `O=C(NCNC(=O)NC1C(=O)NC(=O)N1CO)NC1C(=O)NC(=O)N1CO` (stereo not given), the Potency result was “inactive”.

In the case of `C[C@@H](CO)NC(=O)[C@@H]1C=C2c3cccc4[nH]cc(c34)C[C@H]2N(C)C1`, the Potency entry was “inactive”.

For the compound `O=C1CN=C(c2ccccc2)c2cc(Cl)ccc2N1CC1CC1`, the Potency result is “inactive”.

`C=CC[C@]1(O)CC[C@H]2[C@@H]3CCC4=CCCC[C@@H]4[C@H]3CC[C@@]21C`: the Potency entry was “inactive”.

Consider `FC(F)OC(F)(F)C(F)Cl` (stereo not given), for which the Potency entry is “inactive”.

Regarding `CC(=O)OO`, the Potency result was “inactive”.

Take `C/C(=C\c1csc(C)n1)[C@@H]1C[C@@H]2O[C@]2(C)CCC[C@H](C)[C@H](O)[C@@H](C)C(=O)C(C)(C)[C@@H](O)CC(=O)O1`: the Potency entry was “inactive”.

Take `[S]=[Sb](=[S])[S][Sb](=[S])=[S]`: the Potency result was “inactive”.

In the case of `CCNC1(c2cccs2)CCCCC1=O` (stereo not given), the Potency entry is “inactive”.

For `CN[C@H]1C[C@@H](N)[C@H](O)[C@@H](O[C@@H]2O[C@H](CO)[C@H](O)[C@@H]3OC4(O[C@H]23)O[C@H](C(N)CO)[C@H](O)[C@H](O)[C@H]4O)[C@@H]1O` (stereo not given in full), the Potency entry is “inactive”.

With `CCNCC(O)c1cccc(O)c1` (stereo not given), the Potency result was “inactive”.

As for `NCC(O)c1cccc(O)c1` (stereo not given), the Potency result is “inactive”.

Turning to `c1ccc2sc(SNC3CCCCC3)nc2c1`, the Potency result is “inactive”.

Consider `CCCC(C)C1(CC)C(=O)NC(=O)NC1=O` (stereo not given), for which the Potency entry was “inactive”.

On to `O=C(CCl)c1ccc(Oc2ccc(C(=O)CCl)cc2)cc1`, for which the Potency result is “inactive”.

On to `CCC(=O)O[C@@](Cc1ccccc1)(c1ccccc1)[C@@H](C)CN(C)C`, for which the Potency result was “inactive”.

As to `CN1C2CCC1CC(OC(c1ccccc1)c1ccc(Cl)cc1)C2` (stereo not given), the Potency result is “inactive”.

On to `CCCCCCC(=O)O[C@H]1CC[C@H]2[C@@H]3CC[C@H]4CC(=O)C=C(C)[C@]4(C)[C@H]3CC[C@]12C`, for which the Potency result is “inactive”.

In the case of `CN1CCCC(=C(c2cccs2)c2cccs2)C1`, the Potency entry is “inactive”.

For `CC(Cc1ccccc1)NC=O` (stereo not given), the Potency result was “inactive”.

With `COC1=CC=C2[C@H]3Cc4ccc(OC)c5c4[C@@]2(CCN3C)[C@H]1O5`, the Potency result is “inactive”.

`CN(C)[C@H](Cc1ccccc1)c1ccccc1`: the Potency entry is “inactive”.

For `Cn1sc(Cl)cc1=O`, the Potency entry is “inactive”.

As for `CC1(C)[C@H](C=C(Cl)Cl)[C@H]1C(=O)OCc1c(F)c(F)cc(F)c1F`, the Potency entry is “inactive”.

Take `C[C@H]1CCC[C@H](O)CCCCCc2cc(O)cc(O)c2C(=O)O1`: the Potency result is “inactive”.

As for `S=C=S`, the Potency result was “inactive”.

Take `O=C1C=C2C=C[C@@H]3C[C@@]2(O1)[C@H]1CCCCN31`: the Potency result was “inactive”.

As to `O=CC=O`, the Potency result is “inactive”.

Consider `O=C(C[C@@H]1NCCC[C@H]1O)Cn1cnc2cc(Br)c(Cl)cc2c1=O`, for which the Potency entry was “inactive”.

With `Oc1cc(Cl)c(Cl)cc1Cl`, the Potency entry is “inactive”.

As to `C=CCN=C=S`, the Potency entry was “inactive”.

For `O=C1CN(O)C(c2ccccc2)=c2cc(Cl)ccc2=N1`, the Potency result was “inactive”.

For `ClC=C(Cl)Cl`, the Potency entry was “inactive”.

For `CC(=O)O[C@H]1C[C@H](O[C@H]2[C@@H](O)C[C@H](O[C@H]3[C@@H](O)C[C@H](O[C@H]4CC[C@@]5(C)[C@H](CC[C@@H]6[C@@H]5C[C@@H](O)[C@]5(C)[C@@H](C7=CC(=O)OC7)CC[C@]65O)C4)O[C@@H]3C)O[C@@H]2C)O[C@H](C)[C@H]1O[C@@H]1O[C@H](CO)[C@@H](O)[C@H](O)[C@H]1O`, the Potency was 0.146 µM (active).

Take `C[CH2][Hg][S]c1ccccc1C(=O)O`: the Potency was 3.66 µM (active).

For `COc1ccc2c3c1O[C@H]1C(=O)CC[C@H]4[C@@H](C2)N(C)CC[C@]314`, the Potency entry is “inactive”.

In the case of `O=[N+]([O-])c1ccc(F)c([N+](=O)[O-])c1`, the Potency entry is “inactive”.

With `ClC1C(Cl)C(Cl)C(Cl)C(Cl)C1Cl` (stereo not given), the Potency entry was “inactive”.

`CCN(CC)C(=O)/C(Cl)=C(\C)OP(=O)(OC)OC`: the Potency entry is “inactive”.
